# Assay outcomes: PubChem, National Center for Advancing Translational Sciences (NCATS)
# HepG2 tox: counter-screen for TGF-b inhibitors: cytotoxicity in HepG2 cells | HepG2 CAGA-GFP viability, ATP luminescence, 18 h | AID 588856 | 0.76% of 410,000 active | Potency, µM (doses to about 46.1 µM), inactives show at the highest dose activity change, negative = cytotoxicity, most hits filed as cytotoxic
#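 HepG2 CAGA-GFP cells (1000/well, DMEM with 1% FBS) received compound, then TGF-beta at 500 pg/mL final, and were incubated 18 hours at 37 degrees C. Viability was read by CellTiter-Glo luminescence. Media-only wells were set as complete cell-killing and DMSO as no toxicity.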
# TGFb SMAD3 inh: TGF-b pathway inhibition. HepG2 CAGA-GFP TGF-b/SMAD3 reporter, GFP fluorescence, 18 h; TGF-beta stimulated, 500 pg/mL final. Potency, µM (top dose mostly 46.1 µM), without a hit: at the highest dose activity, negative = inhibition, most hits filed as inhibitors. 1.2% of 410,000 active. AID 588855; further: on the % scale 0 is the no-effect control and ±100 the full control effect; nearly all actives have a fitted effect of over 65% in size
#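 Using HEPG2 CAGA-GFP reporter cells at 1000 cells/well, we pinned test compounds, stimulated with recombinant TGF-beta (500 pg/mL final) and measured total well GFP after 18 h.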
# KB-V1 cytotox: KB-V1 MDR subline cytotoxicity | KB-V1 MDR cells viability, CellTiter-Glo, 72 h | Potency, µM (top dose mostly 46.1 µM), hits mostly cytotoxic | 3.4% of 400,000 active | AID 1347076; further: on the % scale 0 is the no-effect control and ±100 the full control effect; nearly all actives have a fitted effect of over 60% in size
#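 Drug-selected KB-V1 cells, grown in DMEM lacking phenol red with 10% FBS, receive compound titrations; after three days at 37 degrees C, surviving cell ATP is quantified by CellTiter-Glo luminescence and responses normalized and curve-fitted.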
# HT1080NT lethal: kills 2HG-producing HT-1080-NT fibrosarcoma cells. HT-1080-NT fibrosarcoma viability, CellTiter-Glo ATP luminescence, 48 h. Potency, µM (top dose mostly 46.1 µM), without a hit: top-dose activity, negative = less viability, hits mostly cytotoxic. 1.6% of 360,000 active. AID 686970;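 further: NT is the 2HG producing partner of a matched IDH1 knockdown line; 0% = DMSO-treated cells and -100% = media-only wells without cells; nearly all actives have a fitted effect of over 55% in size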
#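 Compounds were tested in concentration-response format on HT-1080-NT cells for 48 hours at 37 degrees C. Cell viability came from CellTiter-Glo luminescence; curves were classified by r2, response magnitude and activity.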
# HT1080 IDH1KD tx: HT-1080 IDH1 knockdown cell toxicity (counter line); HT-1080 IDH1 knockdown viability, ATP luminescence, 48 h; Potency, µM (highest dose often 46.1 µM), inactives show top-dose activity, negative = toxicity, most hits filed as cytotoxic; 2% of 360,000 active; AID 686971;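 further: 0% = DMSO wells and -100% = cell-free medium wells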
#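 CellTiter-Glo luminescence after 48 h compound exposure at 37 degrees C of IDH1-knockdown HT-1080 cells in 5% FBS RPMI. %Activity scaled between DMSO wells and cell-free media wells, with curves fitted and assigned curve classes.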
# KB-3-1 cytotox: kills parental KB-3-1 adenocarcinoma cells; KB-3-1 viability, CellTiter-Glo ATP luminescence, 72 h; Potency, µM (series often up to 46.1 µM), most hits filed as cytotoxic; 1.4% of 400,000 active; further: on the % scale 0 is the no-effect control and ±100 the full control effect; nearly all actives have a fitted effect of over 60% in size
#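 Cytotoxicity in the drug-sensitive parental line KB-3-1 was scored as loss of CellTiter-Glo luminescence following 72 h incubation with compound. Values come from curve fitting of normalized concentration-response data.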
# * = called active by the depositor; i = inactive; ? = inconclusive; nt = no result given. Most compounds without a hit are left out; they make up all but 6.6% or so of the library. The call rests on the fitted dose curve; in most records, active means well fitted curve in the direction sought with a large enough effect; inconclusive means small, poorly fitted or top-dose-only effect, or another doubt; inactive means no such curve, though single readings can be large; an effect the other way counts as inactive or inconclusive. Potency means the concentration at half of the fitted maximal effect.
SMILES,HepG2 tox,TGFb SMAD3 inh,KB-V1 cytotox,HT1080NT lethal,HT1080 IDH1KD tx,KB-3-1 cytotox
Cc1ccc(/C=N/NC(=O)c2cc(C)oc2C)cc1,-60.2%,2.4%,?,?,20.6µM*,?
Cc1cc2nc(C3CCN(CC4COc5ccccc5O4)CC3)[nH]c2cc1C (centres undefined),-51.7%,?,i,14.6µM*,?,?
O=C(Nc1cc(S(=O)(=O)N2CCOCC2)ccc1N1CCCCC1)c1ccccc1,-4.7%,-12.5%,5.17µM*,-2.2%,-7.1%,i
COc1ccc(S(=O)(=O)N2CCC(C(=O)NC3CC3)CC2)cc1,-4.7%,19.0%,i,5.5%,1.2%,i
COc1cccc(CNS(=O)(=O)c2cc(Br)ccc2Br)c1,2.9%,-1.5%,i,-1.6%,-5.3%,i
O=C(Nc1c(C(=O)N2CCOCC2)cnn1-c1ccccc1)c1ccccc1F,5.8%,-4.4%,i,1.4%,6.2%,i
CC1=NN(C(=O)COc2ccccc2C)C(O)(c2ccc(Cl)cc2)C1 (centres undefined),-30.4%,?,13µM*,0.0%,9.1%,i
Cc1cc(/C([O-])=C(/C(=S)Nc2ccccc2)[n+]2ccccc2)c(C)n1-c1ccccc1,-8.6%,1.0%,i,-7.2%,-17.1%,i
C=CCN(CC=C)S(=O)(=O)c1ccc2nc(NC(=O)C(C)C)sc2c1,-3.7%,-1.7%,?,3.66µM*,7.31µM*,3.66µM*
Cc1cc(Cl)cc(C)c1OCCOCCNCc1ccccc1,14.1µM*,?,?,?,-28.0%,i
CC(=O)Nc1ccc(NC(=O)C(C)Oc2ccc(Cl)cc2Cl)cc1 (centres undefined),-18.6%,-6.7%,i,-3.5%,-3.1%,i
CCN(CCCNC(=O)c1cn(CC)c2ccc(S(=O)(=O)N(C)C)cc2c1=O)c1cccc(C)c1,-2.2%,0.0%,16.4µM*,2.5%,-0.4%,?
COc1ccc(-c2noc(CCC(=O)Nc3ccccc3Cl)n2)cc1OC,-12.8%,-1.0%,i,nt,nt,i
Cc1ccc(N2CCN(C(=O)CNS(=O)(=O)c3ccc(Br)s3)CC2C)cc1 (centres undefined),-37.1%,?,2.31µM*,4.5%,-0.5%,?
Cc1c(C(=O)Nc2cccc(C(F)(F)F)c2)sc2nc[nH]c(=O)c12,-32.7%,?,i,nt,nt,i
COc1ccc(Br)cc1CNC(=O)c1cnc2sc(N3CCCCCC3)nn2c1=O,-6.6%,0.0%,nt,nt,nt,nt
Cc1cc(C)c(OCCNCc2ccccc2)c(C)c1,3.8%,-7.4%,i,-16.7%,-29.6%,i
CC(=O)Nc1ccc(S(=O)(=O)Nc2cccc(-c3ccc(N4CCC(C)CC4)nn3)c2)cc1,-36.4%,?,i,nt,nt,i
COc1ccc2nc(/N=C/c3c(C)[nH]n(-c4ccc(C)cc4)c3=O)sc2c1,8.91µM*,-23.4%,8.2µM*,?,?,?
CC1(C(=O)NCc2cccs2)Cc2c(-c3ccccc3)ccnc2O1 (centres undefined),-10.7%,11.6%,?,?,?,5.8µM*
Cc1cccc(NC(=O)c2cccc(N3C(=O)C4C5CCC(C5)C4C3=O)c2)c1C (centres undefined),-25.6%,0.3%,8.2µM*,2.4%,2.5%,i
Cc1ccc(-n2nnnc2-c2cnc(-c3cccnc3)nc2C(F)(F)F)cc1,-20.2%,-8.0%,20.6µM*,-0.6%,-11.5%,?
CCOc1ccc(C(C)=O)cc1N1C(=O)C2C(C1=O)C1C=CC2C12CC2 (centres undefined),1.3%,-13.4%,?,-4.6%,19.8%,i
